# Experimental data as given in the supplement of paper PMC9694430.
# How the values were obtained:
# Assay in all cases: thermal shift delta Tm vs DMSO control; higher = stronger stabilization (binding)
# Details in all cases: 12.5 µM; protein concentration 2 µM
# LOC_OS04G57630-cb004 = test system: LOC_OS04G57630-cb004
# Procedure, shortened: (§1)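 Rice kinase domain constructs, made in E. coli and purified, were placed in 96-well plates at 2 μM in 19.5 μl of 100 mM potassium phosphate pH 7.5, 150 mM NaCl, 10% glycerol and 5 × SYPRO Orange, with compound in DMSO. A temperature ramp from 25°C to 95°C at 0.05°C/s was used for differential scanning fluorimetry. The melting temperature shift is a triplicate mean compared with DMSO-only protein, derived from Boltzmann fits.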
# LOC_OS05G07850-cb002 = test system: LOC_OS05G07850-cb002
# Procedure, shortened: as §1
# LOC_OS05G16824-cb004 = test system: LOC_OS05G16824-cb004
# Procedure, shortened: as §1
# LOC_OS05G28520-cb001 = test system: LOC_OS05G28520-cb001
# Procedure, shortened: as §1
# LOC_OS05G30820-cb001 = test system: LOC_OS05G30820-cb001
# Procedure, shortened: as §1
# LOC_OS05G43570-cb004 = test system: LOC_OS05G43570-cb004
# Procedure, shortened: as §1
# LOC_OS06G16330-cb003 = test system: LOC_OS06G16330-cb003
# Chain of LOC_OS06G16330-cb003 (as listed by the source): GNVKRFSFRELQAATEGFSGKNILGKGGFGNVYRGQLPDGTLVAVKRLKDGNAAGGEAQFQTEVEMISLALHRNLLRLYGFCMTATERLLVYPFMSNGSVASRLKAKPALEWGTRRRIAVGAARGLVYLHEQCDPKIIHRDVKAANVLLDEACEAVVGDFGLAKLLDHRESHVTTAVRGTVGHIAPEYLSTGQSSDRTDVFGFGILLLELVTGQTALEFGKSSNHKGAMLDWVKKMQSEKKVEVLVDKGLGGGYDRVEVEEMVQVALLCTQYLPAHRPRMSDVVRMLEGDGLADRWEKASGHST
# Procedure, shortened: as §1
# LOC_OS06G22820-cb001 = test system: T1, LOC_OS06G22820-cb001
# T1 sequence (whole entry): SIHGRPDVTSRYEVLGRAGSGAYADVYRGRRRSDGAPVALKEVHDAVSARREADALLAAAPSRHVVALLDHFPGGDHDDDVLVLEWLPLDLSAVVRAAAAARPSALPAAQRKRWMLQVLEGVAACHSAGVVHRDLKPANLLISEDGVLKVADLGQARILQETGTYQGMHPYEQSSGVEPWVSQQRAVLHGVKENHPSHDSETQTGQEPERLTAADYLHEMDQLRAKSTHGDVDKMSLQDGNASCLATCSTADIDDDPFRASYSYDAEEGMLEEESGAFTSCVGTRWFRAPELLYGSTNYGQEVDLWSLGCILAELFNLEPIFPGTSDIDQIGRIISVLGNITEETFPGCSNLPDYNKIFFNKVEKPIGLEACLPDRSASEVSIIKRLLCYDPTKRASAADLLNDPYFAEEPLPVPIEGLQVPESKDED
# Procedure, shortened: as §1
# LOC_OS07G06570-cb004 = test system: LOC_OS07G06570-cb004
# Procedure, shortened: as §1
# LOC_OS07G07230-cb001 = test system: LOC_OS07G07230-cb001
# Procedure, shortened: as §1
# 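Also: purified Escherichia coli-expressed rice kinase domain construct.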
smiles,measurement,setting,value
C=CC(=O)Nc1cccc(Sc2nc(Nc3ccc(N4CCN(C)CC4)cc3)ncc2Cl)c1,thermal shift delta Tm,LOC_OS04G57630-cb004,4.52 °C
same,thermal shift delta Tm,LOC_OS05G07850-cb002,11.5 °C
same,thermal shift delta Tm,LOC_OS05G16824-cb004,7.67 °C
same,thermal shift delta Tm,LOC_OS05G28520-cb001,7.81 °C
same,thermal shift delta Tm,LOC_OS05G30820-cb001,2.25 °C
same,thermal shift delta Tm,LOC_OS05G43570-cb004,0.95 °C
same,thermal shift delta Tm,LOC_OS06G16330-cb003,5.61 °C
same,thermal shift delta Tm,LOC_OS06G22820-cb001,-0.33 °C
same,thermal shift delta Tm,LOC_OS07G06570-cb004,0.28 °C
same,thermal shift delta Tm,LOC_OS07G07230-cb001,0.95 °C
COc1cc2ncnc(Nc3ccc(Cl)cc3F)c2cc1OC,thermal shift delta Tm,LOC_OS04G57630-cb004,0.21 °C
same,thermal shift delta Tm,LOC_OS05G07850-cb002,10.1 °C
same,thermal shift delta Tm,LOC_OS05G16824-cb004,2.13 °C
same,thermal shift delta Tm,LOC_OS05G28520-cb001,0.86 °C
same,thermal shift delta Tm,LOC_OS05G30820-cb001,0.51 °C
same,thermal shift delta Tm,LOC_OS05G43570-cb004,0.29 °C
same,thermal shift delta Tm,LOC_OS06G16330-cb003,4.29 °C
same,thermal shift delta Tm,LOC_OS06G22820-cb001,0.69 °C
same,thermal shift delta Tm,LOC_OS07G06570-cb004,1.37 °C
same,thermal shift delta Tm,LOC_OS07G07230-cb001,-0.11 °C
Cc1ncc(-c2ccnc(Nc3ccc(S(C)(=O)=O)cc3)n2)n1C(C)C,thermal shift delta Tm,LOC_OS04G57630-cb004,1.43 °C
same,thermal shift delta Tm,LOC_OS05G07850-cb002,11.2 °C
same,thermal shift delta Tm,LOC_OS05G16824-cb004,6.1 °C
same,thermal shift delta Tm,LOC_OS05G28520-cb001,0.35 °C
same,thermal shift delta Tm,LOC_OS05G30820-cb001,1.14 °C
same,thermal shift delta Tm,LOC_OS05G43570-cb004,0.74 °C
same,thermal shift delta Tm,LOC_OS06G16330-cb003,5.53 °C
same,thermal shift delta Tm,LOC_OS06G22820-cb001,1.02 °C
same,thermal shift delta Tm,LOC_OS07G06570-cb004,0.69 °C
same,thermal shift delta Tm,LOC_OS07G07230-cb001,0.17 °C
COc1cc2c(Nc3ccc(NC(=O)c4ccccc4)cc3)ncnc2cc1OCCCN1CCOCC1,thermal shift delta Tm,LOC_OS04G57630-cb004,1.89 °C
same,thermal shift delta Tm,LOC_OS05G07850-cb002,5.62 °C
same,thermal shift delta Tm,LOC_OS05G16824-cb004,1.9 °C
same,thermal shift delta Tm,LOC_OS05G28520-cb001,1.02 °C
same,thermal shift delta Tm,LOC_OS05G30820-cb001,0.36 °C
same,thermal shift delta Tm,LOC_OS05G43570-cb004,0.4 °C
same,thermal shift delta Tm,LOC_OS06G16330-cb003,1.97 °C
same,thermal shift delta Tm,LOC_OS06G22820-cb001,0.94 °C
same,thermal shift delta Tm,LOC_OS07G06570-cb004,0.77 °C
same,thermal shift delta Tm,LOC_OS07G07230-cb001,0.42 °C
COc1ccc(-c2cc3c(C)nc(N)nc3n([C@H]3CC[C@H](OCCO)CC3)c2=O)cn1,thermal shift delta Tm,LOC_OS04G57630-cb004,0.78 °C
same,thermal shift delta Tm,LOC_OS05G07850-cb002,0.06 °C
same,thermal shift delta Tm,LOC_OS05G16824-cb004,-1.05 °C
same,thermal shift delta Tm,LOC_OS05G28520-cb001,0.57 °C
same,thermal shift delta Tm,LOC_OS05G30820-cb001,0.75 °C
same,thermal shift delta Tm,LOC_OS05G43570-cb004,0.65 °C
same,thermal shift delta Tm,LOC_OS06G16330-cb003,-0.03 °C
same,thermal shift delta Tm,LOC_OS06G22820-cb001,0.69 °C
same,thermal shift delta Tm,LOC_OS07G06570-cb004,1.04 °C
same,thermal shift delta Tm,LOC_OS07G07230-cb001,0.01 °C
O=c1cc(N2CCOCC2)oc2c(-c3ccccc3)cccc12,thermal shift delta Tm,LOC_OS04G57630-cb004,0.2 °C
same,thermal shift delta Tm,LOC_OS05G07850-cb002,1.02 °C
same,thermal shift delta Tm,LOC_OS05G16824-cb004,0.85 °C
same,thermal shift delta Tm,LOC_OS05G28520-cb001,0.91 °C
same,thermal shift delta Tm,LOC_OS05G30820-cb001,0.41 °C
same,thermal shift delta Tm,LOC_OS05G43570-cb004,0.98 °C
same,thermal shift delta Tm,LOC_OS06G16330-cb003,0.37 °C
same,thermal shift delta Tm,LOC_OS06G22820-cb001,1.05 °C
same,thermal shift delta Tm,LOC_OS07G06570-cb004,0.89 °C
same,thermal shift delta Tm,LOC_OS07G07230-cb001,-0.39 °C
COc1cc2ncnc(Oc3ccc(CC(=O)Nc4cnn(C(C)C)c4)cc3)c2cc1OC,thermal shift delta Tm,LOC_OS04G57630-cb004,1.78 °C
same,thermal shift delta Tm,LOC_OS05G07850-cb002,8.95 °C
same,thermal shift delta Tm,LOC_OS05G16824-cb004,0.86 °C
same,thermal shift delta Tm,LOC_OS05G28520-cb001,0.43 °C
same,thermal shift delta Tm,LOC_OS05G30820-cb001,0.37 °C
same,thermal shift delta Tm,LOC_OS05G43570-cb004,-0.02 °C
same,thermal shift delta Tm,LOC_OS06G16330-cb003,0.82 °C
same,thermal shift delta Tm,LOC_OS06G22820-cb001,0.41 °C
same,thermal shift delta Tm,LOC_OS07G06570-cb004,1.54 °C
same,thermal shift delta Tm,LOC_OS07G07230-cb001,0.45 °C
C[C@@H](N)[C@H]1CC[C@H](C(=O)Nc2ccncc2)CC1,thermal shift delta Tm,LOC_OS04G57630-cb004,0.06 °C
same,thermal shift delta Tm,LOC_OS05G07850-cb002,0.75 °C
same,thermal shift delta Tm,LOC_OS05G16824-cb004,1.53 °C
same,thermal shift delta Tm,LOC_OS05G28520-cb001,0.81 °C
same,thermal shift delta Tm,LOC_OS05G30820-cb001,0.41 °C
same,thermal shift delta Tm,LOC_OS05G43570-cb004,0.43 °C
same,thermal shift delta Tm,LOC_OS06G16330-cb003,0.4 °C
same,thermal shift delta Tm,LOC_OS06G22820-cb001,0.94 °C
same,thermal shift delta Tm,LOC_OS07G06570-cb004,0.98 °C
same,thermal shift delta Tm,LOC_OS07G07230-cb001,0.08 °C
CC1Oc2cc(cnc2N)-c2c(nn(C)c2C#N)CN(C)C(=O)c2ccc(F)cc21 (stereo not given),thermal shift delta Tm,LOC_OS04G57630-cb004,0.38 °C
same,thermal shift delta Tm,LOC_OS05G07850-cb002,2.16 °C
same,thermal shift delta Tm,LOC_OS05G16824-cb004,-1.64 °C
same,thermal shift delta Tm,LOC_OS05G28520-cb001,0.23 °C
same,thermal shift delta Tm,LOC_OS05G30820-cb001,0.66 °C
same,thermal shift delta Tm,LOC_OS05G43570-cb004,0.83 °C
same,thermal shift delta Tm,LOC_OS06G16330-cb003,10.9 °C
same,thermal shift delta Tm,LOC_OS06G22820-cb001,0.16 °C
same,thermal shift delta Tm,LOC_OS07G06570-cb004,0.86 °C
same,thermal shift delta Tm,LOC_OS07G07230-cb001,0.75 °C
